Data taken from PubChem BioAssay.
The source made the active and inactive calls.

Test: E. coli acrAB mutant growth effects, primary screen, E. coli filamentation inducers, strain DRC39, OD650, 48 h (AID 1179);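 also: screen aims at cell division blockers that make cells filament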
Conditions: E. coli DRC39 delta-acrAB growth, higher = more signal, called active from +8 up or from −8 down

| SMILES | z-score |
| --- | --- |
| CCCCCCCCCCC(O)C1C=CC2C(=O)N(c3ccccc3)C(=O)C2N1Nc1ccc([N+](=O)[O-])cc1 (configuration not stated) | 0.0458 (inactive) |
| CN1C(=O)C2C=CC(C(O)c3ccccc3)N(NC(=O)OC(C)(C)C)C2C1=O (configuration not stated) | -0.454 (inactive) |
| CN(C)CCCC[C@@H]1NC(=O)[C@@H]2C[C@H](C(=O)NCCCCCCN)[C@H](c3ccc(O)cc3)N2C1=O | -0.234 (inactive) |
| CCOC(=O)C[C@H]1[C@H](OC(=O)c2cc3ccccc3oc2=O)[C@@H](NC(=O)c2ccc3ccccc3c2)c2cc(OCCCO)ccc2N1C(=O)c1ccccc1 | -1.03 (inactive) |
| COc1ccc([Si](C)(C)[C@@H]2[C@@H](CCO)O[C@]3(C(=O)N(Cc4ccc(N5C(=O)c6cccc7cccc5c67)cc4)c4ccccc43)[C@H]2C)cc1 | 1.19 (inactive) |
| O=C(NCC(O)CO)[C@@]1(Cc2ccccc2)COC(c2ccc(OCCCO)cc2)=N1 (some centres not stated) | 0.276 (inactive) |
| CC(C)(C)OC(=O)CC[C@]1(C(=O)NCC(O)CO)N=C(c2ccc(OCCCO)cc2)O[C@H]1c1ccccc1CN=[N+]=[N-] (some centres not stated) | -0.659 (inactive) |
| C=C(/C(=C/C[C@@H](OC(C)=O)c1ccc(CO)o1)c1cnc2ccccc2c1)C(C)C | -0.0766 (inactive) |
| O=C1O[C@H](c2ccccc2)[C@H](c2ccccc2)N2[C@H]1[C@@H](C(=O)NC[C@H](O)c1ccccc1)[C@]1(C(=O)Nc3ccc(C#CC4(O)CCCCCC4)cc31)[C@H]2c1ccccc1OCCO | 0.283 (inactive) |
| O=C1C[C@@](C(=O)O)(c2ccc([N+](=O)[O-])cc2)[C@@H](c2ccc(CO)cc2I)N1C1CCCCC1 | 0.466 (inactive) |
| COc1ccc(CCNC(=O)[C@@]2(C)c3ccccc3C(=O)N(Cc3ccccc3)[C@H]2c2ccc(CO)cc2)cc1 | 0.535 (inactive) |
| CC1CC/C=C\[C@H]2OC34C=CCN(Cn5nnc6ccccc65)C(=O)[C@H]3N(CCCO)C(=O)[C@@H]4C2C(=O)O1 (some centres not stated) | -0.0371 (inactive) |

Test: RPMI8226 myeloma cell viability, profiling panel, resazurin fluorescence, basal, 24 h, PK04 Diversity Set (AID 1180);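 also: RPMI8826 multiple myeloma cell line at 5000 cells per well; test concentration not given here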
Conditions: higher = more signal

| SMILES | z-score |
| --- | --- |
| CC1CC/C=C\[C@H]2OC34C=CCN(c5ccc6ccccc6c5)C(=O)[C@H]3N(CCCCCO)C(=O)[C@@H]4C2C(=O)O1 (some centres not stated) | -0.0986 |
| CN1C(=O)C2C=CC(C(O)C(C)(C)C)N(Nc3ccccc3)C2C1=O (configuration not stated) | -0.444 |
| Cc1ccc(S[C@]2(C(=O)NCCCN(C)C)CC(=O)N(Cc3ccccc3)[C@@H]2c2ccc(CO)cc2)cc1 | 0.63 |
| O=C1O[C@H](c2ccccc2)[C@H](c2ccccc2)N2[C@H]1[C@@H](C(=O)NC[C@H](O)c1ccccc1)[C@]1(C(=O)Nc3ccc(C#CC4=CCCCC4)cc31)[C@H]2c1ccc(O)cc1 | -3.63 |
| O=C(CS)NCCCCCNC(=O)[C@H]1C[C@H]2C(=O)N[C@@H](Cc3ccccc3)C(=O)N2[C@H]1c1cccc(OCCO)c1 | 0.889 |
| CCCC[C@H]1OB(O)C[C@H]2C1=C(COc1ccccc1)C[C@H]1C(=O)N(Cc3ccccc3)C(=O)[C@H]12 | 0.421 |
| O=c1cccc(-c2cccc3ccccc23)o1 | 0.024 |
| CCCCCN1CC=CC23O[C@@H]4C=CCCOC(=O)C4[C@H]2C(=O)N(CCCO)[C@@H]3C1=O (some centres not stated) | -0.0665 |
| CS(=O)(=O)CCOC(=O)C1=CC(c2ccc(CO)cc2)=CC(c2cccs2)N(Cc2cccc(OC(F)(F)F)c2)C=C1C(=O)OCCS(C)(=O)=O (configuration not stated) | -1.32 |
| C#C[C@H](O[Si](C#CCCCCCC)(C(C)C)C(C)C)c1ccccc1 | 0.783 |
| COc1ccc([Si](C)(C)[C@@H]2[C@@H](CCO)O[C@]3(C(=O)N(Cc4ccccc4)c4ccc(N(C=O)c5ccccc5)cc43)[C@H]2C)cc1 | -1.6 |
| C=C(COC)C(=O)CC[C@H](OC(=O)c1cccnc1)c1ccccc1OCCO | -2.92 |
| C=CCC(OC(C)=O)[C@@H]1[C@@H](N(Cc2cc3ccccc3o2)C(=O)c2ccc(C)cc2)c2cc(OCCCO)ccc2N1C(=O)c1ccc(-c2ccccc2)cc1 (some centres not stated) | 1.07 |
| NC(=O)[C@]1(Cc2ccccc2)N=C(c2ccc(OCCCO)cc2)O[C@@H]1c1ccccc1 | -0.189 |
| [N-]=[N+]=NCc1ccccc1C[C@]1(C(=O)NCCN2CCOCC2)N=C(c2ccc(OCCCO)cc2)O[C@H]1c1ccccc1CN=[N+]=[N-] | 0.0688 |
| CCOC(=O)C1=CC[C@@H](c2cccc(Cl)c2)N(S(=O)(=O)c2ccc(C)cc2)[C@H]1c1ccc(C#N)cc1 | -1.42 |
| O=c1cccc(-c2ccccc2)o1 | -0.156 |
| CC(=O)NCCCC[C@@H]1NC(=O)[C@@H]2C[C@H](C(=O)NCc3ccc(F)cc3)[C@H](c3ccc(O)cc3)N2C1=O | 0.473 |

| SMILES | z-score |
| --- | --- |
| O=C1OCCC=C[C@H]2OC34C=CCN(c5ccc6ccccc6c5)C(=O)[C@H]3N(CCCCCCO)C(=O)[C@@H]4C12 (some centres not stated) | 0.868 |
| O=C1OCCC/C=C\[C@H]2OC34C=CCN(Cn5nnc6ccccc65)C(=O)[C@H]3N(CCCO)C(=O)[C@@H]4C12 (some centres not stated) | 0.702 |
| CC(C)OC(=O)C1=CCC(c2cccc(Cl)c2)O1 (configuration not stated) | -0.501 |
| O=C1[C@H]2C=C(Br)[C@H](C[C@@H]2OCCOCCO)[C@@]12CO2 | -0.608 |
| O=c1cccc(-c2ccc3ccccc3c2)o1 | 0.37 |
| CCCCCCCCCCC(O)C1C=CC2C(=O)N(c3ccccc3)C(=O)C2N1Nc1ccc([N+](=O)[O-])cc1 (configuration not stated) | -1.11 |
| CN1C(=O)C2C=CC(C(O)c3ccccc3)N(NC(=O)OC(C)(C)C)C2C1=O (configuration not stated) | -0.0265 |
| CN(C)CCCC[C@@H]1NC(=O)[C@@H]2C[C@H](C(=O)NCCCCCCN)[C@H](c3ccc(O)cc3)N2C1=O | 0.109 |
| CCOC(=O)C[C@H]1[C@H](OC(=O)c2cc3ccccc3oc2=O)[C@@H](NC(=O)c2ccc3ccccc3c2)c2cc(OCCCO)ccc2N1C(=O)c1ccccc1 | -0.486 |
| COc1ccc([Si](C)(C)[C@@H]2[C@@H](CCO)O[C@]3(C(=O)N(Cc4ccc(N5C(=O)c6cccc7cccc5c67)cc4)c4ccccc43)[C@H]2C)cc1 | -4.48 |
| O=C(NCC(O)CO)[C@@]1(Cc2ccccc2)COC(c2ccc(OCCCO)cc2)=N1 (some centres not stated) | 0.0244 |
| CC(C)(C)OC(=O)CC[C@]1(C(=O)NCC(O)CO)N=C(c2ccc(OCCCO)cc2)O[C@H]1c1ccccc1CN=[N+]=[N-] (some centres not stated) | -0.483 |
| C=C(/C(=C/C[C@@H](OC(C)=O)c1ccc(CO)o1)c1cnc2ccccc2c1)C(C)C | 0.0262 |
| O=C1O[C@H](c2ccccc2)[C@H](c2ccccc2)N2[C@H]1[C@@H](C(=O)NC[C@H](O)c1ccccc1)[C@]1(C(=O)Nc3ccc(C#CC4(O)CCCCCC4)cc31)[C@H]2c1ccccc1OCCO | -6.96 |
| O=C1C[C@@](C(=O)O)(c2ccc([N+](=O)[O-])cc2)[C@@H](c2ccc(CO)cc2I)N1C1CCCCC1 | -1.57 |
| COc1ccc(CCNC(=O)[C@@]2(C)c3ccccc3C(=O)N(Cc3ccccc3)[C@H]2c2ccc(CO)cc2)cc1 | 1.43 |
| CC1CC/C=C\[C@H]2OC34C=CCN(Cn5nnc6ccccc65)C(=O)[C@H]3N(CCCO)C(=O)[C@@H]4C2C(=O)O1 (some centres not stated) | 0.623 |
